# In PMC12215968:
# Legend:
# [1] = molecular target: Eukaryotic translation initiation factor 3 subunit C (UniProt Q99613); assay: cross-linking mass spectrometry
# [2] = molecular target: Peptidyl-prolyl cis-trans isomerase A (UniProt P62937); assay: cross-linking mass spectrometry
# Thymosin beta-4 = Thymosin beta-4 (UniProt P62328); assay: cross-linking mass spectrometry
# [3] = molecular target: 26S proteasome non-ATPase regulatory subunit 2 (UniProt Q13200); assay: cross-link between two proteins; cross-linking mass spectrometry
# [4] = molecular target: Adenylyl cyclase-associated protein 1 (UniProt Q01518); assay: as above
# [5] = molecular target: Elongation factor 1-alpha 2 (UniProt Q05639); assay: as above
# [6] = molecular target: Heat shock protein HSP 90-beta (UniProt P08238); assay: as above
# [7] = molecular target: Putative heat shock protein HSP 90-beta-3 (UniProt Q58FF7); assay: as above
# Histone H1.2 = Histone H1.2 (UniProt P16403); assay: as above
# Histone H2B type F-S = Histone H2B type F-S (UniProt P57053); assay: as above
# Junctophilin-2 = molecular target: T1, Junctophilin-2 (UniProt Q9BR39); assay: as above
# T1 sequence: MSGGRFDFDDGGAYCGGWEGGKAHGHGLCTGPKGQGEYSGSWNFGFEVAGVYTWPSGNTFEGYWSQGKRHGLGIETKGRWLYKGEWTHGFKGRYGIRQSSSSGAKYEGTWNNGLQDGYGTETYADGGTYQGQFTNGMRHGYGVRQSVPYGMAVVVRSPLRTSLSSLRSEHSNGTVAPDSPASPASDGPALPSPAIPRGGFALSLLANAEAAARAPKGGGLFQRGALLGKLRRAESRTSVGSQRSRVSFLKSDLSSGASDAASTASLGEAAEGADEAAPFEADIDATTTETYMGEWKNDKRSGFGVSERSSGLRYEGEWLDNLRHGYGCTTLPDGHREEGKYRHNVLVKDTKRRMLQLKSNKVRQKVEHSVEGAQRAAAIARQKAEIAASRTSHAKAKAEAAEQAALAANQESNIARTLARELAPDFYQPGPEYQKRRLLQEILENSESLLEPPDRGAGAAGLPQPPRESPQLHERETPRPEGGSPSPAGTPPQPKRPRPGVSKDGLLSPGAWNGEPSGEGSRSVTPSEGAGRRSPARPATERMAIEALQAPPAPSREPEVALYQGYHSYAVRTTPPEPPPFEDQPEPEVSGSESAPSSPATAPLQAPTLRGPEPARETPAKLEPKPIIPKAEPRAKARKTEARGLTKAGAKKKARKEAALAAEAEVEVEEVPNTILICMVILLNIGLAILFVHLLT
# [8] = molecular target: Large ribosomal subunit protein eL24 (UniProt P83731); assay: as above
# [9] = molecular target: Ribosomal protein eL42-like (UniProt Q969Q0); assay: as above
# Thymosin beta-10 = Thymosin beta-10 (UniProt P63313); assay: as above
# [10] = molecular target: Ubiquitin-conjugating enzyme E2 L3 (UniProt P68036); assay: as above
# [11] = molecular target: Ubiquitin-like FUBI-ribosomal protein eS30 fusion protein (UniProt P62861); assay: as above
# [12] = molecular target: Ubiquitin-ribosomal protein eS31 fusion protein (UniProt P62979); assay: as above
substance,measurement,setting,value
"Small ribosomal subunit protein uS15, P62277",listed as a hit,[1],yes
"Actin, cytoplasmic 1, P60709",listed as a hit,[2],yes
same,listed as a hit,Thymosin beta-4,yes
"26S proteasome regulatory subunit 8, P62195",listed as a hit,[3],yes
"Actin, alpha cardiac muscle 1, P68032",listed as a hit,[4],yes
"Large ribosomal subunit protein uL13, P40429",listed as a hit,[5],yes
O60361,listed as a hit,[6],yes
same,listed as a hit,[7],yes
"Non-histone chromosomal protein HMG-17, P05204",listed as a hit,Histone H1.2,yes
"Histone H2A type 1, P0C0S8",listed as a hit,Histone H2B type F-S,yes
"Histone H2B type 1-C/E/F/G/I, P62807",listed as a hit,Junctophilin-2,yes
"Large ribosomal subunit protein eL8, P62424",listed as a hit,[8],yes
"Large ribosomal subunit protein uL1, P62906",listed as a hit,[9],yes
"Actin, cytoplasmic 2, P63261",listed as a hit,Thymosin beta-10,yes
"Ubiquitin-ribosomal protein eS31 fusion protein, P62979",listed as a hit,[10],yes
"Elongation factor 2, P13639",listed as a hit,[11],yes
"Histone H2A type 1-D, P20671",listed as a hit,[12],yes
"Histone H2A type 1-B/E, P04908",listed as a hit,[12],yes
